Compound activity as filed in PubChem.
In the library only some 2% were active in any assay of this set; here they are far more common.
Beta apoptosis = blocks beta cell apoptosis; INS-1E cytokine-induced death, ATP luminescence, 48 h; percent of positive-control rescue, neutral wells zero; AID 435005; 0.8% of 300,000 active; protection from apoptosis, % (no concentration beside the values);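 active = Every replicate reaches about 75%, or at least half do and their mean reaches it too, limit read from the data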;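 note: 0% = cytokine-treated negative control wells and 100% = positive control rescue; higher means more ATP so stronger rescue from cytokine killing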
Calb FLC = affects C. albicans growth with fluconazole; growth inhibition, % (test concentration not listed); 0.57% of 300,000 active; AID 1979; C. albicans CaCi-2 (fluconazole-resistant clinical isolate) + fluconazole, Alamar Blue growth, 48 h;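 active = growth inhibition above about 58% in most replicates, limit read from the data, passing the limit was not always enough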;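 note: all wells also contain fluconazole at 8 µg/ml as a sub-toxic cotreatment; 0% = median of DMSO wells and 100% = median of geldanamycin control wells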
Shn3 inh set2 = inhibitors of Schnurri-3 3'UTR reporter in osteoblasts; Clone20 osteoblast Shn3 3'UTR firefly luciferase, 24 h; inhibition, % at 12.5 µM; 0.52% of 360,000 active; AID 588674;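 active = mean inhibition of at least 75% with every replicate also reaching 75%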;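 note: 0% = median of neutral control wells and 100% = pilot-screen positive control compound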
Jurkat NFkB inh = lowers PMA/ionomycin-induced NF-kB signal in Jurkat cells; PMA/ionomycin-induced NF-kB luciferase reporter, luminescence; inhibition, % at 4 µM; 0.53% of 330,000 active; AID 435003; in the data active = inhibition above about 50%
697 NFkB inh = lowers PMA/ionomycin-induced NF-kB signal in 697 B cells. 697 B-cell NF-kB luciferase reporter, 16 h. inhibition, % at 4 µM. 0.33% of 330,000 active; in the data active = inhibition above about 35%
Jurkat NFkB conf = inhibitors of the PMA/ionomycin-induced NF-kB reporter in Jurkat cells, retest. inhibition, % at 4 µM. Jurkat NF-kB luciferase, 16 h. 27% of 2,700 active. shares compounds with Jurkat NFkB inh. AID 435020;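 active = inhibition reaching about 45% at 4 µM in either replicate, limit read from the data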;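 note: plate controls were PMA/ionomycin stimulated DMSO wells for no effect and unstimulated DMSO wells for full effect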
Active calls of the source: *; . = no result shown.

SMILES	Beta apoptosis	Calb FLC	Shn3 inh set2	Jurkat NFkB inh	697 NFkB inh	Jurkat NFkB conf
Cc1cc(C)c(OCC(=O)OCC(=O)N2CCCc3ccccc32)c(C)c1	-4	0	-9	9	7	.
CCN1C[C@@H]2[C@@H]3C(=O)N(C)C(=O)[C@@H]3[C@](CC)(C1=O)N2C(=O)c1ccc(C)cc1	.	.	-6	.	.	.
CC(C)(C)c1ccccc1OCC(=O)NCc1ccccc1	1	3	1	-18	-21	.
Cc1ccc2nc(-c3ccc(NC(=O)C4CCCO4)cc3)[nH]c2c1 (stereo unspecified)	11	16	20	-177	-147	-76
O=C(Oc1ccc(Cl)c2cccnc12)N1CCOCC1	-5	-8	-1	0	13	.
Cc1cc2nc(-c3ccc(SCC(=O)Nc4ccc(S(=O)(=O)NC5CC5)cc4)nc3)[nH]c2cc1C	4	0	-32	-181	-154	-141
C[C@]12CC[C@@H]3c4ccc(O)cc4[C@@H](O)C[C@H]3[C@@H]1CC[C@@H]2O	-2	-4	1	2	-9	.
CCC(=O)Nc1ccc2c(c1)C(=O)c1ccccc1C2=O	8	19	-33	-161	-87	-107
Cc1ccc(NC(=O)c2noc3c2CCCCC3)cc1	4	-4	-51	-193	-220	-79
O=C1c2ccccc2C(O)(c2ccccc2)N1c1ccc([N+](=O)[O-])cc1Cl (stereo unspecified)	.	.	7	.	.	.
CCOC(=O)CSc1nc2cc(OC)ccc2cc1C#N	-2	-4	-80	-207	-190	-88
Cc1ccccc1OCc1nc2ccccc2c(=O)n1/N=C/c1c[nH]c2ccccc12	7	-16	-21	-11	-4	.
O=C(N/N=C/c1ccc([N+](=O)[O-])s1)c1ccccc1	-1	17	32	-1	-6	.
COc1ccc(/C=C2/C(=O)OCc3cc(OC)c(OC)cc32)cc1	24	-3	7	55*	-68	48*
CC1(C(=O)NS(=O)(=O)C2CC2)CCN(C(=O)c2ccccc2OC(F)(F)F)C1 (stereo unspecified)	.	.	14	.	.	.
COc1ccc(S(=O)(=O)N2CCN(CC(=O)NCCc3cccs3)CC2)cc1	-1	.	16	5	-21	.
CN1CCN(C(=O)CNC(=O)C23CC4CC(CC(C4)C2)C3)CC1	-2	.	-16	5	6	.
COc1ccc(NC(=O)C(=O)NCC(c2ccco2)N2CCc3ccccc32)cc1 (stereo unspecified)	.	3	26	64*	-66	12
Cc1csc2sc(-c3ccnc(SCC(=O)NCc4ccccc4)n3)c(C)c12	.	-6	2	69*	-42	42
OCCCNc1c2ccccc2nc2ccccc12	109*	2	-16	84*	18	-23
CN(C)CCCNC(=S)N1CCC(C(=O)c2ccc(Cl)cc2)CC1	.	.	12	.	.	.
CC(=O)n1cc(N(C(=O)CCl)c2ccccc2)c2ccccc21	-24	43	.	72*	-46	11
O=C(O)CSCC(=O)NCc1cccc(C(F)(F)F)c1	-5	9	1	5	-4	.
COc1cccc2sc(Nc3nc(-c4ccncc4)cs3)nc12	34	38	20	60*	-28	35
Cc1ccc(-n2nnc(-c3cc4ccccc4n3C)n2)cc1	-4	-10	-159	-152	-182	-47
SMILES	Beta apoptosis	Calb FLC	Shn3 inh set2	Jurkat NFkB inh	697 NFkB inh	Jurkat NFkB conf
Cc1ccc(NC(=O)c2nc[nH]c2C(=O)NCCCCNC(=O)c2[nH]cnc2C(=O)Nc2ccc(C)cc2)cc1	15	.	38	50*	25	17
CCCCCCC(=O)NNC(=O)c1c(O)c2ccccc2n(CC)c1=O	-1	-2	-2	-1	12	.
COc1ccc2c(c1)CCc1c(C(=O)NC3CCCCC3)noc1-2	10	14	-65	-180	-146	-125
CCN(CC(=O)Nc1c(F)cccc1F)C(=O)c1cccn1C	.	.	-6	.	.	.
CC(C)=CCc1c(-c2ccc(O)cc2O)oc2c3c(cc(O)c2c1=O)OC(C)(C)C=C3	14	17	.	-25	-7	.
COc1ccc(NCc2nnc(SCC(=O)c3ccc(OC)cc3)o2)cc1	2	-2	-2	3	10	.
COc1cc(OC)cc(C(=O)Nc2ccc(N3CCN(C(=O)c4cccs4)CC3)cc2)c1	19	2	4	64*	-63	20
C/C(=N/NC(=O)c1ccccn1)c1ccncc1	0	11	-34	-44	-26	.
CCOC(=O)c1c(C)[nH]c(C)c1C(=O)COC(=O)/C=C/c1cccc(F)c1	1	23	-11	.	.	.
COc1ccc(N2CCc3c(C)nc4c(OC)cc(OC)cc4c32)c(OC)c1	14	3	30	23	-16	.
CCOC(=O)c1cnc2c(-c3ccccc3)cnn2c1N	3	-4	-72	-163	-232	-128
COc1cc(SC)ccc1C(=O)Nc1ccon1	1	11	-55	-42	-54	.
CN(C)S(=O)(=O)c1cccc(NC(=O)COC(=O)c2ccc3ccccc3n2)c1	-6	.	10	60*	19	9
Cc1ccc2cccc(NS(=O)(=O)c3ccccc3)c2n1	22	63	.	99*	-8	43
NC(=O)c1ccsc1NC(=O)c1ccc(N2CCCC2=O)cc1	9	-4	-20	-161	-139	-70
Clc1ccccc1/C=N/NC1=Nc2cccc3cccc1c23	13	-15	-88	-163	-163	-86
O=C(Cc1ccc(N2CCNC2=O)cc1)N1CCCC(Nc2ccc(F)c(F)c2)C1 (stereo unspecified)	2	2	22	63*	-53	16
O=C(COC(=O)/C=C/c1ccc(OC(F)F)cc1)NC1CCCCCCC1	-3	2	-17	1	1	.
COc1ccc(NC(=O)Cn2nnc(-c3ccccc3NS(=O)(=O)c3ccc(OC)cc3)n2)cc1	15	-3	26	72*	-54	64*
COc1ccc(N2CCN(S(=O)(=O)CCNC(=O)C3CC3)CC2)cc1	.	1	2	9	-15	.
Cc1cccc(NC(=O)c2cc3ccccc3o2)c1	-2	-10	-33	-173	-50	-96
CCCC(=O)NC(c1ccc(C)cc1)c1ccc2cccnc2c1O (stereo unspecified)	112*	86*	74	52*	-10	86*
COc1ccccc1-c1nnc(Nc2nc3c(OC)cccc3s2)o1	72	0	76	88*	-110	34
CC(C(=O)c1ccc(-c2ccccc2)cc1)[n+]1ccccc1 (stereo unspecified)	22	4	18	19	-5	.
